CYP2C19 act = cytochrome P450 2C19 (human) activation. P33261. recombinant CYP2C19, luciferin-H EGE luminescence; stronger effect = higher value; 0 = fully inhibited enzyme, 1 = untreated enzyme. activation factor at 5 µM. 96,000 tested, under 10 active;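 active = activation factor of at least 2 at 5 µM in the primary screen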
CYP2C9 activ = increases human cytochrome P450 2C9 activity | actives 1.4% (n = 96,000) | activation factor at 5 µM | AID 1024 | P11712 | recombinant CYP2C9, luciferin-H conversion, luminescence; stronger effect = higher value; factor 1 = untreated enzyme, 0 = blocked;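 active = activation factor of 2 or more for CYP2C9 at a 5 µM dose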
CYP2C9 inhib = human CYP2C9 inhibition; CYP2C9 Supersomes, luciferin-H conversion, luminescence; inhibition, % at 5 µM; AID 777; actives 20% (n = 96,000);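 active = blocking of liver enzyme CYP2C9 beyond about 50% at 5 µM, limit read from the data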
CYP2C19 inhib = inhibitors of human CYP2C19; P33261; CYP2C19 Supersomes, luciferin-H EGE luminescence, 30 min; inhibition, % at 5 µM; actives 21% (n = 96,000); AID 778;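 active = CYP2C19 inhibition above a set limit at 5 µM in the primary screen, cut at about 50% in these data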
Cav32 inh = blocks human Cav3.2 T-type calcium channel; O95180; Cav3.2-expressing cells, Fluo-4 calcium fluorescence FDSS; stronger effect = lower value; B-score at 10 µM; actives 4% (n = 100,000); AID 449739;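 active = single-dose well whose peak fluorescence ratio is a statistical outlier from its plate by either plate-standardised score or position-corrected B-score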
Hits are given with their value; – = inactive; · = no result shown. Compounds with a hit are over-represented: about 27% of the library has one in this group of screens.

SMILES	CYP2C19 act	CYP2C9 activ	CYP2C9 inhib	CYP2C19 inhib	Cav32 inh
COc1cc(C)c(C(=O)Oc2cc(C)c(C(=O)O)c(O)c2C)c(OC)c1C	·	·	·	·	-4.4
N#Cc1ccc(Oc2ccc(/C=N/O)cn2)cc1	–	–	–	–	–
CSc1nnc(CSCc2ccc(Cl)cc2Cl)n1-c1ccccc1	–	–	69.5	58.6	–
COC(=O)[C@@]1(Cc2ccc(F)cc2)[C@H]2c3cc(C(=O)N4CCCC4)n(CCc4ccccn4)c3C[C@H]2CN1C(=O)c1ccccc1	·	·	·	·	–
O=C(CNC(=O)c1cccs1)c1ccc(F)cc1	·	·	·	·	–
N[C@@H](Cc1ccc(O)cc1)c1nnc([C@H](CCC(=O)O)NC(=O)C2CCNCC2)o1	·	·	·	·	–
CCc1c(C)nc2[nH]nc(NC(=O)C(F)(F)F)n2c1=O	–	–	–	–	–
CN1CCN(c2nc(NCCOC34CC5CC(CC(C5)C3)C4)nc(OCC(F)(F)F)n2)CC1	–	–	–	–	–
COc1ccc2[nH]cc(CCN3C(=O)CCC3=O)c2c1	–	–	–	–	–
Cn1c(SCC(=O)Nc2ccccc2-c2ccccc2)nnc1-c1ccco1	–	–	–	59.6	–
CCOC(=O)c1c(NC(=O)CN2CCOCC2)sc2c1CCCC2=O	–	–	51	–	–
COc1ccc(NC(=O)C(C)N(c2ccc(C)cc2)S(C)(=O)=O)cc1 (stereo not drawn)	–	–	74	90	–
CCn1c(NCc2ccc(N(C)C)cc2)nc2ccccc21	–	–	–	72.4	–
COc1ccc(S(=O)(=O)N2CCCCCC2)cc1	–	–	–	51.0	–
O=S(=O)(c1cccs1)N1CCCc2cccc(O)c21	–	2.9	–	66	–
CC(=O)Cc1nsc(NC(=O)c2cc(-c3cccc(C(F)(F)F)c3)oc2C)n1	–	–	–	–	–
CC(C)CNC(=O)NC(=O)COc1c(F)c(F)cc(F)c1F	–	–	–	–	–
COC(=O)c1cccc(S(=O)(=O)N2CCN(c3nc4ccccc4s3)CC2)c1	–	–	–	–	–
CCCC(=O)Nc1ccc2oc(-c3cccnc3)nc2c1	–	–	–	–	–
c1ccc(Nc2cc(Nc3ccccc3)[nH]n2)cc1	–	–	–	74	–
COc1ccc(S(=O)(=O)NCCSC(C)(C)C)cc1	–	–	–	96	–
CCOC(=O)CSc1nnc([C@H](CC(C)C)NC(=O)OC(C)(C)C)o1	·	·	·	·	–
O=C1c2ccccc2C(=O)N1CCc1nc2ccccc2c(=O)n1Cc1ccco1	–	–	80.2	93.1	·
CC(C)CC(=O)Nc1ccc2oc(-c3ccncc3)nc2c1	–	–	69	52	–
COc1ccc(NC(=O)CC2C(=O)N(c3ccc(OC)cc3)C(=O)N2C(C)C)cc1 (stereo not drawn)	–	–	–	56	–
SMILES	CYP2C19 act	CYP2C9 activ	CYP2C9 inhib	CYP2C19 inhib	Cav32 inh
Cc1ccc(/C(N)=N/OC(=O)COc2ccccc2Cl)cc1	–	–	–	–	–
CC(C)N(Cc1nc(-c2ccccc2)no1)C(=O)c1ccc(Cl)cc1	–	–	80	79	–
CCn1c2ccccc2c2cc(NC(=O)CSc3nnc(-c4ccccc4)o3)ccc21	–	–	78	95	–
CN1/C(=C/C2CC(=O)NC2=O)C(C)(C)c2ccccc21 (stereo not drawn)	–	–	–	–	–
CCc1ccccc1N1CCN(S(=O)(=O)c2ccc(F)c(C)c2)CC1	–	–	90	90	–
COc1ccc(C2CC(=O)c3c(O)cc(O)cc3O2)c(CC=C(C)C)c1OC (stereo not drawn)	·	·	·	·	–
CCn1ncc(C2=NOC(C(=O)NCc3ccc(OC)cc3)C2)c1C (stereo not drawn)	–	–	–	–	–
CN(C)CCNC(=O)c1c(CSc2ccccc2)noc1C(=O)NCc1ccccc1	·	·	·	·	–
Cc1ccc(Cl)cc1NC1=C/C(=N\S(=O)(=O)c2cccs2)c2ccccc2C1=O	–	–	92.0	66.0	·
Cn1c(-n2c(CCCN3C(=O)c4ccccc4C3=O)nc3ccccc3c2=O)nc2ccccc21	–	–	63.7	–	–
Cc1ccc(C)c(-n2ccnc2SCC(=O)O)c1	–	–	59	–	–
COc1ccc2c(c1)[nH]c1c(=O)n(Cc3ccccn3)cnc12	–	–	51	–	–
Cc1c(C(=O)NCc2cccs2)oc2ccccc12	–	–	–	–	–
O=C(Nc1ccc(Cl)cn1)C1CCCN1S(=O)(=O)c1cccc2ccccc12 (stereo not drawn)	–	–	–	–	–
Cc1cc(C)cc(OCc2nnc(SCC(=O)N3CCN(c4ccccc4)CC3)o2)c1	–	–	–	–	·
CCOC(=O)c1cccnc1SCC(=O)NCc1ccccc1	–	–	92	98	–
